Laboratory results published in PubChem BioAssay (EPA / NIEHS).
Results filed as inconclusive are left out. Active and inactive are the calls of the source. Rule for the calls, unless noted: active = hit-call score of the fitted dose curve at least 0.9, where 1 is the maximum; inactive = score below 0.9.

How the values were obtained:
[1] = target: Paired box protein Pax-6 (Homo sapiens) (UniProt P26367); experiment: ATG_Pax6_CIS: Attagene CIS-FACTORIAL HepG2 Assay for human Paired Box 6 (PAX6) (AID 2282956); settings: HepG2 CIS-FACTORIAL PAX6 reporter transcription, RNA readout; actives raise or lower the signal
Sequence of Paired box protein Pax-6 (Homo sapiens) (P26367 whole entry, looked up): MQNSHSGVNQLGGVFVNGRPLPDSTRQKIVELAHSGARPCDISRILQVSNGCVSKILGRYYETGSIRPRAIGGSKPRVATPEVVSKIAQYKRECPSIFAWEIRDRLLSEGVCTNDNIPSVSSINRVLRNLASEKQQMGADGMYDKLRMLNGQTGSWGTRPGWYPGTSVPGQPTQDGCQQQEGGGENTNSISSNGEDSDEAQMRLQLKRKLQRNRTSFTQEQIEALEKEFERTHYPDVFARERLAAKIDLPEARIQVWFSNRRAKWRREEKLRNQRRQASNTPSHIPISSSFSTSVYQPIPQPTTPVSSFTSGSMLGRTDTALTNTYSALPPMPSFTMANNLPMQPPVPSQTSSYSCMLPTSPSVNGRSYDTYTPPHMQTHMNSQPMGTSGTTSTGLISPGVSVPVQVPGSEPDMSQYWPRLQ
Procedure, shortened: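 Readout: reporter transcript fluorescence after RT-PCR and capillary electrophoresis. Cells: HepG2, transiently transfected with cis-regulated MRTUs. Exposure 24 h. Gain or loss of signal fitted bidirectionally relative to DMSO.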

[2] = ATG_PXRE_CIS: Attagene CIS-FACTORIAL HepG2 Assay for human Pregnane X Receptor Element (PXRE) (AID 2282957); settings: HepG2 Attagene CIS-FACTORIAL PXRE reporter, mRNA; actives raise or lower the signal
Procedure, shortened: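 Endogenous transcription factor activity in HepG2 was gauged through induction of reporter mRNA driven by a cis-regulating promoter element, sampled 24 h post-treatment. Activity was fitted in both directions against DMSO negative control.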

[3] = ATG_Sox_CIS: Attagene CIS-FACTORIAL HepG2 Assay for human SRY-box transcription factor (SOX) (AID 2282960); settings: HepG2 Attagene cis-factorial SOX reporter, mRNA; actives raise or lower the signal
Procedure, shortened: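 HepG2 cells transiently transfected with multiple cis-regulated reporter units, then dosed for 24 h. Reporter mRNA quantified by RT-PCR, fluorescent labelling, HpaI digestion and capillary electrophoresis; bidirectional fit versus DMSO.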

[4] = target: Transcription factor Sp1 (Homo sapiens) (UniProt P08047); experiment: ATG_Sp1_CIS: Attagene CIS-FACTORIAL HepG2 Assay for human Specificity Protein 1 (Sp1) (AID 2282961); settings: HepG2 Sp1 cis-reporter transcription, actives raise or lower the signal
Sequence of Transcription factor Sp1 (Homo sapiens) (P08047 whole entry, looked up): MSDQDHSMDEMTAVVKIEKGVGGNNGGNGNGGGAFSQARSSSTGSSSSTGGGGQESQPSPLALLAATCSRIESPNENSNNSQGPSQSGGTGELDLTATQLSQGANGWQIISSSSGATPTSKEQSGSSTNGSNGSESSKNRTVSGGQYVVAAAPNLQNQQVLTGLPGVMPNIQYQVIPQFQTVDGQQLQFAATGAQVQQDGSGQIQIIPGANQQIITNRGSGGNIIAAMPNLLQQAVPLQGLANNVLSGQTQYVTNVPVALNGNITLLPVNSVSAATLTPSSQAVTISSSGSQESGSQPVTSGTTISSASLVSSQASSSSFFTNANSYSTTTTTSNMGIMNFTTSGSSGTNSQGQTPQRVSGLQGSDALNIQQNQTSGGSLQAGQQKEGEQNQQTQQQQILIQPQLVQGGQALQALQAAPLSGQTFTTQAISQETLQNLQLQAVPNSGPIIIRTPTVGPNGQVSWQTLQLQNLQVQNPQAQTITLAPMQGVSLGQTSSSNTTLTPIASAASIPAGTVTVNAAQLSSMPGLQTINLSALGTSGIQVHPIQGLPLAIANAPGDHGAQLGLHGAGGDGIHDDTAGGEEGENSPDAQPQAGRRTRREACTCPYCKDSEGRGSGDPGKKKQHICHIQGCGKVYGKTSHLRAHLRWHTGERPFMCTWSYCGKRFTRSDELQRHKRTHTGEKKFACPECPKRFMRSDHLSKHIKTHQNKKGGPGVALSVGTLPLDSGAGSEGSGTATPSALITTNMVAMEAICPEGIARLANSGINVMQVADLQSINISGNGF
Procedure, shortened: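 HepG2 cells transiently transfected with multiplexed cis-regulated reporter constructs, chemical exposure 24 h. Reporter mRNA quantified by RT-PCR with capillary electrophoresis; bidirectional fit relative to DMSO.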

[5] = ATG_SREBP_CIS: Attagene CIS-FACTORIAL HepG2 Assay for human Sterol Regulatory Element Binding (SREBP) (AID 2282962); settings: HepG2 Attagene cis-factorial SREBP reporter, mRNA; actives raise or lower the signal
Procedure, shortened: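 Readout: fluorescent reporter-transcript peaks resolved by capillary electrophoresis after RT-PCR. Cells were human HepG2 carrying transfected cis-promoter reporter constructs, dosed for 24 h. Gain or loss of signal was fitted against DMSO controls.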

[6] = target: Signal transducer and activator of transcription 3 (Homo sapiens) (UniProt P40763); experiment: ATG_STAT3_CIS: Attagene CIS-FACTORIAL HepG2 Assay for human Signal Transducer and Activator of Transcription 3 (STAT3) (AID 2282963); settings: HepG2, Attagene cis-factorial STAT3 reporter transcription; actives raise or lower the signal
Sequence of Signal transducer and activator of transcription 3 (Homo sapiens) (P40763 whole entry, looked up): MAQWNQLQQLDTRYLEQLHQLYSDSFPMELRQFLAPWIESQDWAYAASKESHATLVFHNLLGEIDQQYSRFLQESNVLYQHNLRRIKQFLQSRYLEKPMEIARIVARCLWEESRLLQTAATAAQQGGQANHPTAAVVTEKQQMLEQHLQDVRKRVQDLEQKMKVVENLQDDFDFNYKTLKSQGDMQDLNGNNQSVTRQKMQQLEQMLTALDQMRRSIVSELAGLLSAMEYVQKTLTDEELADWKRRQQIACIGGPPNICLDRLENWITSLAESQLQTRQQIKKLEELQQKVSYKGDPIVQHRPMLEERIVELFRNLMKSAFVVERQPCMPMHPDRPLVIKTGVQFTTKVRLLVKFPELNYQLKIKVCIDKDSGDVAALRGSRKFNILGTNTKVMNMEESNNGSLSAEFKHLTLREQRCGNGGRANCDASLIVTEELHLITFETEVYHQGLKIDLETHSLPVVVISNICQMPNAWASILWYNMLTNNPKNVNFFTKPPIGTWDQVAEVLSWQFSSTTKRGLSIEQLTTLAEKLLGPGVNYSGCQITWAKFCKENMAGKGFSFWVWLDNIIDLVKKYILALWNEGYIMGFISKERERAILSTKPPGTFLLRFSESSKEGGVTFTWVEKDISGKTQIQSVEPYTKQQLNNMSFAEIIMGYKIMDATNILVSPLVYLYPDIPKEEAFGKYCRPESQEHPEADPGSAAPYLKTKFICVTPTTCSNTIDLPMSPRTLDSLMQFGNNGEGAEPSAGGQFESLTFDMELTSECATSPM
Procedure, shortened: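 Cis-factorial format: endogenous transcription factors in HepG2 drive transfected reporter units. After 24 h treatment, reporter RNA was reverse-transcribed, amplified, FAM-labelled and HpaI-digested before CE analysis; activity scored in both directions against DMSO.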

[7] = ATG_TA_CIS: Attagene CIS-FACTORIAL HepG2 Assay for human TA Basal Promoter (AID 2282964); settings: HepG2 Attagene CIS-factorial TA basal promoter reporter; actives raise or lower the signal
Procedure, shortened: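 Background internal-marker endpoint from a 52-component HepG2 cis-reporter panel. Cells treated 24 h; reporter transcripts quantified via RT-PCR and CE fluorescence against DMSO baseline.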

[8] = ATG_TCF_b_cat_CIS: Attagene CIS-FACTORIAL HepG2 Assay for human T-Cell-Factor with beta-catenin (TCF/b-cat) (AID 2282965); settings: HepG2 TCF/beta-catenin cis-reporter transcription, actives raise or lower the signal
Procedure, shortened: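 Endogenous transcription factor activity is captured through cis-promoter reporter constructs transiently introduced into human HepG2 liver cells. Induced reporter mRNA is measured after 24 h and fitted bidirectionally relative to DMSO.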

[9] = ATG_TAL_CIS: Attagene CIS-FACTORIAL HepG2 Assay for human TAL Basal Promoter (AID 2282966); settings: HepG2 Attagene cis-factorial TAL promoter reporter; actives raise or lower the signal;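 note: background control endpoint measuring basal TAL promoter reporter mRNA not a specific factor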
Procedure, shortened: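 Endogenous transcription-factor activity is sensed in HepG2 cells through transfected cis-promoter reporter constructs. After 24 h dosing, reporter transcripts are quantified by RT-PCR and capillary electrophoresis. Gain or loss of signal is fitted relative to DMSO.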

[10] = ATG_TGFb_CIS: Attagene CIS-FACTORIAL HepG2 Assay for human Transforming Growth Factor (TGF) (AID 2282967); settings: HepG2 Attagene CIS TGFb reporter, mRNA transcription; actives raise or lower the signal
Procedure, shortened: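 Liver HepG2 line, cis-factorial reporter panel, 24 h dosing. Quantitation: RT-PCR products labeled with 6-FAM, cut with HpaI, resolved by capillary electrophoresis; DMSO-referenced bidirectional analysis.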

[11] = ATG_VDRE_CIS: Attagene CIS-FACTORIAL HepG2 Assay for human Vitamin D Receptor Element (VDRE) (AID 2282968); settings: HepG2 VDRE cis-reporter transcription, actives raise or lower the signal
Procedure, shortened: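 Measures endogenous factor activity through cis-element-driven reporter transcripts in transiently transfected HepG2. Cells are treated 24 h; reporter mRNA is quantified by RT-PCR and capillary electrophoresis; fitting is bidirectional.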

[12] = target: Nuclear receptor subfamily 1 group I member 3 (Homo sapiens) (UniProt Q14994); experiment: ATG_CAR_TRANS: Attagene TRANS-FACTORIAL HepG2 Assay for human Constitutive Androstane Receptor (CAR) (AID 2282969; active = hit-call score of the fitted dose curve at least 0.9, where 1 is the maximum;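 note: activators raise reporter mRNA above DMSO so AC50 marks induction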); settings: HepG2 Attagene TRANS-FACTORIAL CAR reporter
Sequence of Nuclear receptor subfamily 1 group I member 3 (Homo sapiens) (Q14994 whole entry, looked up, the tested form may be a part): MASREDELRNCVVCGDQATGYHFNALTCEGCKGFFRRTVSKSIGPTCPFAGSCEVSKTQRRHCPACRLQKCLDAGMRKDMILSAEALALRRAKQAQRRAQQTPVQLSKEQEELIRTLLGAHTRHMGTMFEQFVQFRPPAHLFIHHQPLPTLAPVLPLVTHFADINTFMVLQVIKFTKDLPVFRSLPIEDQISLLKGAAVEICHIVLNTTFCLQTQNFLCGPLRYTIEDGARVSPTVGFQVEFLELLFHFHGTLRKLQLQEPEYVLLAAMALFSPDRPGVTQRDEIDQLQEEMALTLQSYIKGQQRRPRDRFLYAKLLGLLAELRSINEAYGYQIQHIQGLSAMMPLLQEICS
Procedure, shortened: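 Signal is reporter mRNA induction relative to DMSO, measured 24 h after dosing by RT-PCR with fluorescent primer extension and capillary electrophoresis. Human HepG2 liver cells carried transiently transfected chimeric NR-Gal4/GAL4-UAS reporter constructs.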

[13] = target: X-box-binding protein 1 (Homo sapiens) (UniProt P17861); experiment: ATG_Xbp1_CIS: Attagene CIS-FACTORIAL HepG2 Assay for human X-box Binding Protein 1 (XBP1) (AID 2282972); settings: HepG2 XBP1 cis-element reporter, Attagene multiplex; actives raise or lower the signal
Sequence of X-box-binding protein 1 (Homo sapiens) (P17861 whole entry, looked up, the tested form may be a part): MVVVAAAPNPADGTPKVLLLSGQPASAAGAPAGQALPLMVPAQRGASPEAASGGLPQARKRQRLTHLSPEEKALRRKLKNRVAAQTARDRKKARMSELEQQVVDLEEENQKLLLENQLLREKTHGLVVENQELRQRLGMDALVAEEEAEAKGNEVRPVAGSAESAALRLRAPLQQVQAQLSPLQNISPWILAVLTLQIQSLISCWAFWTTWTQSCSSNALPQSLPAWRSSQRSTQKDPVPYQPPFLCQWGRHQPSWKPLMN
Procedure, shortened: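 Read-out: fluorescent reporter mRNA fragments resolved by capillary electrophoresis after RT-PCR. Human HepG2 liver cells carried transfected cis-promoter reporter units and were exposed to chemicals for 24 hours. Gain or loss of signal fitted relative to DMSO baseline.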

[14] = target: Estrogen receptor (Homo sapiens) (UniProt P03372); experiment: ATG_ERa_TRANS: Attagene TRANS-FACTORIAL HepG2 Assay for human Estrogen Receptor alpha (ERa) (AID 2282970; active = hit-call score of the fitted dose curve at least 0.9, where 1 is the maximum); settings: HepG2 Attagene TRANS ERa GAL4 reporter, mRNA
Sequence of Estrogen receptor (Homo sapiens) (P03372 whole entry, looked up, the tested form may be a part): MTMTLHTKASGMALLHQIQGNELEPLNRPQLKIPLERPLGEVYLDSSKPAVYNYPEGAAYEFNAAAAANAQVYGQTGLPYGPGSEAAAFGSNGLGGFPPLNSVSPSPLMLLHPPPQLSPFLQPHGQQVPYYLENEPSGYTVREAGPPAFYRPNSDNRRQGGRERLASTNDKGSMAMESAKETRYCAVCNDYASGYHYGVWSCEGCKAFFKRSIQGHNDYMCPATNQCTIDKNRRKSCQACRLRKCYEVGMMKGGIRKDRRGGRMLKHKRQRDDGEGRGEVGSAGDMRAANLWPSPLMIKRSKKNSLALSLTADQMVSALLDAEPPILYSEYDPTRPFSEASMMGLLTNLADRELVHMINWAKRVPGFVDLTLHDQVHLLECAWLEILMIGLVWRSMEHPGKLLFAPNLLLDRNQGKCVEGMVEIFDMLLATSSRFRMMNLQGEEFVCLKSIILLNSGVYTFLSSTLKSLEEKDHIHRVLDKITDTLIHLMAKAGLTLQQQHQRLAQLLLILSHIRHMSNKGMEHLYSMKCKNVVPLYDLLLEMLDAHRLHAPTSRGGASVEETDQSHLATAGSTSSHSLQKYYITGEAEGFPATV
Procedure, shortened: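 Transfected HepG2 cells carrying GAL4-UAS-driven reporter units were dosed for 24 hours. Total RNA was reverse-transcribed, reporter sequences PCR-amplified, FAM-labelled, HpaI-digested and resolved by capillary electrophoresis. Increases over DMSO control defined activity.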

[15] = ATG_GAL4_TRANS: Attagene TRANS-FACTORIAL HepG2 Assay for GAL4 (Internal Marker) (AID 2282976; active = hit-call score of the fitted dose curve at least 0.9, where 1 is the maximum); settings: HepG2 Attagene TRANS GAL4 internal marker reporter
Procedure, shortened: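 Fluorescence from capillary electrophoresis of labelled RT-PCR products quantifies reporter mRNA induction after 24 h dosing of HepG2 cells carrying transfected GAL4-UAS reporter transcription units. Vehicle DMSO serves as baseline.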

[16] = ATG_M_19_TRANS: Attagene TRANS-FACTORIAL HepG2 Assay for M19 Transcription Factor (Internal Marker) (AID 2282974; active = hit-call score of the fitted dose curve at least 0.9, where 1 is the maximum); settings: HepG2 Attagene TRANS-FACTORIAL M19 internal marker reporter
Procedure, shortened: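 HepG2 transiently transfected with GAL4-UAS multiplex reporter constructs, exposed 24 h; reporter RNA quantified by RT-PCR, 6-FAM labeling, HpaI digestion and capillary electrophoresis; internal background marker fitted upward versus DMSO.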

[17] = target: Steroid hormone receptor ERR1 (Homo sapiens) (UniProt P11474); experiment: ATG_ERRa_TRANS: Attagene TRANS-FACTORIAL HepG2 Assay for human Estrogen-Related Receptor alpha (ERRa) (AID 2282971; active = hit-call score of the fitted dose curve at least 0.9, where 1 is the maximum); settings: HepG2 Attagene TRANS reporter, ERRa transactivation
Sequence of Steroid hormone receptor ERR1 (Homo sapiens) (P11474 whole entry, looked up, the tested form may be a part): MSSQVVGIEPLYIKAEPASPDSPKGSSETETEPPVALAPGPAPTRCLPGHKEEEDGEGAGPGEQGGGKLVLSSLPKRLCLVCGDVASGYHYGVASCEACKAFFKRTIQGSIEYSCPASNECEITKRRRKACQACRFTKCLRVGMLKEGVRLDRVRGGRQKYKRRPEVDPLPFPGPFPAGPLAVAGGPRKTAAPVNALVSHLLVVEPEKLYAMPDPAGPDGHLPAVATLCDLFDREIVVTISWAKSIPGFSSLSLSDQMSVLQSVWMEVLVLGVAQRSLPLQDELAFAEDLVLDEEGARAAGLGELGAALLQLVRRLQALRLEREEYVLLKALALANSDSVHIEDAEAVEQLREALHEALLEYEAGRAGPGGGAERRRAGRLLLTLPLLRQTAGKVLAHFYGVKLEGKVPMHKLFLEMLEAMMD
Procedure, shortened: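 HepG2 cells were transiently transfected with multiple GAL4-UAS reporter units, then dosed with compound for 24 h. Total RNA was reverse-transcribed, reporter cDNA PCR-amplified and fluorescently labelled, and fragments resolved by capillary electrophoresis; induction was compared with DMSO.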

[18] = target: Estrogen-related receptor gamma (Homo sapiens) (UniProt P62508); experiment: ATG_ERRg_TRANS: Attagene TRANS-FACTORIAL HepG2 Assay for human Estrogen-Related Receptor gamma (ERRg) (AID 2282977; active = hit-call score of the fitted dose curve at least 0.9, where 1 is the maximum;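 note: hits increase reporter signal over DMSO so potencies reflect activators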); settings: HepG2 Attagene TRANS reporter, ERRg transactivation
Sequence of Estrogen-related receptor gamma (Homo sapiens) (P62508 whole entry, looked up, the tested form may be a part): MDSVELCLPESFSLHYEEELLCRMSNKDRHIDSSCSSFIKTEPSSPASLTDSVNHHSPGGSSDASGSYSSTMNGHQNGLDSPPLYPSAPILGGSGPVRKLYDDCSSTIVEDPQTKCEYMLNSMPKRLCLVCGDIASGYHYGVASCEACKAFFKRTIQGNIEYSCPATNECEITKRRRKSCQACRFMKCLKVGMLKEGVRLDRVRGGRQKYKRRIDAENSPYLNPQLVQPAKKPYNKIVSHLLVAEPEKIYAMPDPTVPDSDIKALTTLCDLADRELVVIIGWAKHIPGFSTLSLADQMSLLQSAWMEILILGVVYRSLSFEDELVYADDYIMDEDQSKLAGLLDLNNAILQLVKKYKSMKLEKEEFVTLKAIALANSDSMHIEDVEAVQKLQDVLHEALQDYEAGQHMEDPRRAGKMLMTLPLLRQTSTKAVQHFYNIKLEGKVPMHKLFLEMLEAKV
Procedure, shortened: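 Exogenous NR-Gal4 chimera activity was assessed in HepG2 cells bearing transfected GAL4-UAS reporters. After 24 h dosing, total RNA underwent RT-PCR, fluorescent primer extension and HpaI digestion before capillary electrophoresis, with gain of signal scored against DMSO.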

[19] = ATG_RORE_CIS: Attagene CIS-FACTORIAL HepG2 Assay for human RAR-related Orphan Receptor Element (RORE) (AID 2282959); settings: HepG2 Attagene cis-factorial RORE reporter, mRNA; actives raise or lower the signal
Procedure, shortened: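 HepG2 cells carrying transiently transfected cis-regulated reporter units; RORE-driven reporter mRNA quantified 24 h post-dosing by RT-PCR, 6-FAM primer extension, HpaI digestion and capillary electrophoresis. Bidirectional fit versus DMSO.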

Measured: AC50

CC1(C)C2=CCCC(C)(C)[C@]23CC[C@H]1C3
active: [2] 1.49 µM | [5] 53.2 µM | [10] 100 µM | [11] 2 µM
not listed: [14] | [15] | [16] | [17] | [18] | [19]
inactive: all other assays above

OCC#CCO
not listed: [12] | [14] | [15] | [16] | [17] | [18] | [19]
inactive: all other assays above

Nc1c(Cl)cc(Cl)cc1[N+](=O)[O-]
active: [2] 27.7 µM
not listed: [12] | [16] | [17] | [18] | [19]
inactive: all other assays above

CCOC(=O)C1OC1c1ccccc1 (stereo not given)
not listed: [8] | [12] | [14] | [17] | [18] | [19]
inactive: all other assays above

Cc1cc(S(=O)(=O)O)ccc1N=Nc1c(O)ccc2ccccc12
active: [10] 4.96 µM
not listed: [12] | [14] | [19]
inactive: all other assays above

CS(=O)(=O)c1ccc(Cl)cc1
active: [2] 100 µM
not listed: [4] | [12] | [14] | [16]
inactive: all other assays above

CC(=O)O[C@@H]1C[C@@H]2CC[C@@]1(C)C2(C)C
not listed: [5] | [12] | [14] | [15] | [17] | [18] | [19]
inactive: all other assays above

C=CC(C)(O)CCC=C(C)C (stereo not given)
active: [2] 46.9 µM
not listed: [12] | [14] | [16] | [17] | [18] | [19]
inactive: all other assays above

COC(=O)c1ccc([N+](=O)[O-])cc1
not listed: [5] | [8] | [12] | [14] | [16] | [17] | [19]
inactive: all other assays above
